A number with no mark means an inactive call. Inconclusive results are not listed. Where a call stands in place of a potency, no number is given. Activity calls are given as the source filed them. Unless noted, calls follow the shape of the dose curve; as a rule, active = well fitted curve in the direction sought with a large enough effect in the repeat runs; inconclusive = weak or mixed curves; inactive = no such curve, though single readings can be large; an effect the other way counts as inactive or inconclusive.
Legend:
[1] = qHTS assay to identify small molecule antagonists of the glucocorticoid receptor (GR) signaling pathway - cell viability counter screen (AID 720693); also: nearly all actives have a fitted effect of over 55% in size
[2] = qHTS assay to identify small molecule antagonists of the androgen receptor (AR) signaling pathway - cell viability counter screen (AID 743033; also: nearly all actives have a fitted effect of over 45% in size)
[3] = qHTS assay to identify small molecule antagonists of the androgen receptor (AR) signaling pathway using the MDA cell line - cell viability counter screen (AID 743041; also: nearly all actives have a fitted effect of over 45% in size)
How it was run: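 Same-well cytotoxicity was assessed by CellTiter-Fluor in MDA-kb2 AR-luc cells after 16 h of compound treatment under R1881 agonism.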

[4] = qHTS assay to identify small molecule antagonists of the thyroid receptor (TR) signaling pathway - cell viability counter screen (AID 743064); also: nearly all actives have a fitted effect of over 50% in size; also: potency is read from the fitted curve at half-maximal effect
How it was run: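 Compounds were tested on GH3.TRE-Luc cells in the presence of T3 at 1 nM final. Following 23.5 h at 37 °C, cell viability was quantified by CellTiter-Fluor.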

[5] = molecular target: Androgen receptor (Homo sapiens) (UniProt P10275); test: qHTS assay to identify small molecule agonists of the androgen receptor (AR) signaling pathway using the MDA cell line (AID 743040; also: nearly all actives have a fitted effect of over 20% in size; also: potency is read from the fitted curve at half-maximal effect)
How it was run: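 Human breast carcinoma MDA-kb2 reporter cells (MMTV-luc, AR/GR elements) were treated for 16 h at 37C in 0% CO2 following a 5 h settling period. Signal was quantified by ONE-Glo luminescence.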

[6] = molecular target: Androgen receptor (Homo sapiens) (UniProt P10275); test: qHTS assay to identify small molecule antagonists of the androgen receptor (AR) signaling pathway using the MDA cell line (AID 743042; also: nearly all actives have a fitted effect of over 55% in size)
How it was run: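 MDA-kb2 breast carcinoma cells carrying MMTV-luciferase (AR/GR responsive) were co-treated with compounds and the agonist R1881 for 16 h at 37C. Inhibition read as ONE-Glo luminescence; CellTiter-Fluor fluorescence measured in parallel for cytotoxicity.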

[7] = qHTS assay for identifying genotoxic compounds that show differential cytotoxicity against isogenic chicken DT40 cell lines with known DNA damage response pathways - Rad54/Ku70 mutant cell line (AID 743015); also: nearly all actives have a fitted effect of over 60% in size; also: potency is read from the fitted curve at half-maximal effect
[8] = qHTS assay for identifying genotoxic compounds that show differential cytotoxicity against isogenic chicken DT40 cell lines with known DNA damage response pathways - Rev3 mutant cell line (AID 743014); also: nearly all actives have a fitted effect of over 55% in size; also: potency is read from the fitted curve at half-maximal effect
[9] = qHTS assay for identifying genotoxic compounds that show differential cytotoxicity against isogenic chicken DT40 cell lines with known DNA damage response pathways - wild type cell line (AID 743012); also: nearly all actives have a fitted effect of over 60% in size; also: potency is read from the fitted curve at half-maximal effect
How it was run: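 Wild-type DT40 cells (300/well) exposed to compounds for 40 hours at 37 C/5% CO2. Viability read by CellTiter-Glo luminescence after 30 min at room temperature.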

[10] = molecular target: Androgen receptor (Homo sapiens) (UniProt P10275); test: qHTS assay to identify small molecule antagonists of the androgen receptor (AR) signaling pathway (AID 743035; active = well fitted inhibition curve with a large enough effect in the signal ratio in the repeat runs, not every such curve was filed as active; the % refers to the signal ratio; also: potency is read from the fitted curve at half-maximal effect)
How it was run: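 HEK293 cells stably carrying UAS-beta-lactamase reporter, 2,000/well, given compounds plus R1881 agonist and incubated 16 h at 37C. LiveBLAzer B/G FRET substrate then added for 2 h at room temperature before fluorescence reading.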

Chain of Androgen receptor (Homo sapiens) (P10275 whole entry, looked up): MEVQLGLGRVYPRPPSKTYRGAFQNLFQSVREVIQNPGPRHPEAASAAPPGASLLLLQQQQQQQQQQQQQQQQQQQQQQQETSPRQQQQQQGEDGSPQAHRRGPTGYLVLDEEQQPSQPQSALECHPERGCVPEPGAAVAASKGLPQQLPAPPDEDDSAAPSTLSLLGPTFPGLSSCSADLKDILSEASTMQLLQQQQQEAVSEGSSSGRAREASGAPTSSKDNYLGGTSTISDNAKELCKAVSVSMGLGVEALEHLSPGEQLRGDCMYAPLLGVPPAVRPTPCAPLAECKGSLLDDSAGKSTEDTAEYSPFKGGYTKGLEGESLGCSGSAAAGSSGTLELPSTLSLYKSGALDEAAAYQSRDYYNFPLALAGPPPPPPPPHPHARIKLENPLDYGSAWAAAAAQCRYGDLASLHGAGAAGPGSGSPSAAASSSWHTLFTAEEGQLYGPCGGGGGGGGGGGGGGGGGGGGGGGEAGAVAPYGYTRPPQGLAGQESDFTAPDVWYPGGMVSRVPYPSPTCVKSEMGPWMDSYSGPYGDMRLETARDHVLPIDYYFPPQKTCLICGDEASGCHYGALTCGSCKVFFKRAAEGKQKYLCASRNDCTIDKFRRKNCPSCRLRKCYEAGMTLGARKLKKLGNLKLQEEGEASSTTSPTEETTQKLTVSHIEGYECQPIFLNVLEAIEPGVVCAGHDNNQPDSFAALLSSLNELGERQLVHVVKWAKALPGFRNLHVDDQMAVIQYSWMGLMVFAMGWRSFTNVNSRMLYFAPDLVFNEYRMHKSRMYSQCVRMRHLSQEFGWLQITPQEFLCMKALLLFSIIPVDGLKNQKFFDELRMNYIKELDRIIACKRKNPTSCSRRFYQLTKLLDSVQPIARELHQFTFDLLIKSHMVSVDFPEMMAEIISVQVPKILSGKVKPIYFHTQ

| Structure (SMILES) | Potency [1] | Potency [2] | Potency [3] | Potency [4] | Potency [5] | Potency [6] | Potency [7] | Potency [8] | Potency [9] | Potency [10] |
| --- | --- | --- | --- | --- | --- | --- | --- | --- | --- | --- |
| CCc1cc(C2=C(C(=O)O)N(c3ccccc3C(F)(F)F)S(=O)(=O)c3ccccc32)cc2c1OCO2 | inactive | inactive | inactive | 2.41 µM (active) |  |  |  |  |  |  |
| CCCCC(=O)OCC(=O)[C@H]1[C@H](C)C[C@H]2[C@@H]3C[C@H](F)C4=CC(=O)C=C[C@]4(C)[C@@]3(F)[C@@H](O)C[C@@]21C | inactive | inactive | inactive | inactive | 0.0047 µM (active) | inactive |  |  |  |  |
| CCOCC(O)COc1ccc(NC(=O)CC[S+](C)C)cc1 (stereo unspecified) | inactive | inactive | inactive | inactive |  |  | inactive |  |  |  |
| Cc1ccc(N=Nc2c(O)c(C(=O)O)cc3ccccc23)c(S(=O)(=O)O)c1 | inactive | inactive | inactive |  |  |  | 13.3 µM (active) |  |  |  |
| COc1cc2nc(N3CCN(C(=O)C4COc5ccccc5O4)CC3)nc(N)c2cc1OC (stereo unspecified) | inactive | inactive | inactive |  |  |  |  | inactive |  |  |
| Nc1cccc([N+](=O)[O-])c1 |  | inactive | inactive | inactive | inactive | inactive | inactive | inactive | inactive | inactive |
| C#CCN(C)CCCOc1ccc(Cl)cc1Cl | inactive | inactive | inactive |  |  |  |  |  |  |  |
| CCC(=O)O[C@]1(C(=O)CCl)[C@@H](C)C[C@H]2[C@@H]3CCC4=CC(=O)C=C[C@]4(C)[C@@]3(F)[C@@H](O)C[C@@]21C |  |  | inactive | inactive | 0.0019 µM (active) | inactive | 29.8 µM (active) | 2.37 µM (active) | 13.3 µM (active) | 7.56 µM (active) |
| O=C(c1ccc(F)cc1)C1CCN(CCn2c(=S)[nH]c3ccccc3c2=O)CC1 |  | inactive | inactive | inactive | inactive | inactive | 6.68 µM (active) |  | 18.8 µM (active) |  |
| CC(=O)c1cccc([N+](=O)[O-])c1 | inactive | inactive | inactive | inactive |  |  |  |  |  |  |
| CCCCCCCCCCO[C@@H]1O[C@H](CO)[C@@H](O)[C@H](O)[C@H]1O | inactive |  | inactive | inactive |  |  | 61.1 µM (active) | 61.1 µM (active) |  |  |
| COS(=O)(=O)C(F)(F)F | inactive |  |  | inactive |  |  | inactive |  |  |  |
| COc1cc(Cl)c(OC)cc1N | inactive | inactive | inactive | inactive |  |  |  |  |  |  |
